Screening data (PubChem)
In the library only some 10% were active in any assay of this set; here they are far more common.
GPT2 inhibitor: GPT2 alanine aminotransferase inhibition | Q8TD30 | Recombinant GPT2, coupled pyruvate oxidase/HRP Amplex Red fluorescence | Potency, µM (series often up to 57.7 µM), most hits filed as inhibitors | 0.25% of 100,000 active | AID 1671188; also: nearly all actives have a fitted effect of over 60% in size
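GPT2 10ng/uL, a-KG 250uM, L-Ala 2mM, HEPES pH7.5 + 0.0001% Tween; 30 min RT. Then Amplex mix (PO/HRP/ThPP), 30 min RT dark, fluorescence. AOA 50uM used as positive control.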
NIH3T3 tox: NIH 3T3 cell cytotoxicity; NIH 3T3 viability, CellTiter-Glo ATP luminescence, 48-72 h; Potency, µM (top dose mostly 96.7 µM), hits mostly inhibitors; 4.3% of 94,000 active; AID 1345082; also: nearly all actives have a fitted effect of over 55% in size
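Cells were seeded at 400 per well, treated with pin-transferred compound, and kept 48 or 72 hr at 37 °C before CellTiter-Glo addition and luminescence imaging of cellular ATP.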
hNpr1 antagonist: antagonists of human natriuretic peptide receptor Npr1; AID 1347048; 1.6% of 76,000 active; P16066; Potency, µM (doses to about 46.3 µM), hits mostly inhibitors; HEK293 hNpr1 GloSensor cGMP, ANP-stimulated luminescence; calls by dose curve; also: nearly all actives have a fitted effect of over 60% in size
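HEK293 cells stably expressing human Npr1 and cGMP GloSensor pGS-40F, loaded 2 h with 2% GloSensor reagent, given compound 30 min at room temperature. Luminescence read before and 20 min after 0.1 nM hNppA.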
HEK293 tox: cytotoxic compounds in HEK 293 cells; 6.6% of 94,000 active; HEK 293 viability, ATP luminescence (CellTiter-Glo), 48-72 h; Potency, µM (top dose mostly 115 µM), actives largely listed as inhibitors; also: nearly all actives have a fitted effect of over 60% in size
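Luminescence from cellular ATP, measured with CellTiter-Glo, indicates HEK 293 viability. Cells plated at 250 cells/well are treated with compound for 48 or 72 hr at 37 degree Celsius before reagent addition.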
FLuc inh: Photinus pyralis luciferase inhibition; purified P. pyralis luciferase, luminescence, biochemical; Potency, µM (top dose mostly 115 µM), usual class: inhibitors; 2.5% of 76,000 active; also: nearly all actives have a fitted effect of over 65% in size
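Purified 10nM P. pyralis luciferase with 10uM D-luciferin and 10uM ATP in 50mM Tris acetate pH 7.5, 10mM Mg acetate, 0.01% Tween-20, 0.05% BSA. qHTS titration; luminescence read by CCD imager.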
A number is an active result; [ ] = dose if it differs, or a comment. Unless noted, calls follow the shape of the dose curve; as a rule, active = well fitted curve in the direction sought with a large enough effect; inconclusive = small, poorly fitted or top-dose-only effect, or another doubt; inactive = no such curve, though single readings can be large; an effect the other way counts as inactive or inconclusive.

`COCC(=O)NC[C@@H]1C=C(C)[C@H](Cc2nc3ccc(Cl)cc3[nH]2)C[C@H]1C(C)C` gave GPT2 inhibitor inactive, NIH3T3 tox 71µM, hNpr1 antagonist inactive, HEK293 tox inconclusive and FLuc inh inactive.
CC(C)N[C@H]1C[C@@H](Cc2cc(COc3ccccc3)on2)C1(C)C was read as GPT2 inhibitor inactive, NIH3T3 tox 50.1µM, hNpr1 antagonist inactive, HEK293 tox 63.1µM and FLuc inh inactive.
`Cn1ncc2c(C(=O)NCc3ccc(Cl)cc3)cc(-c3ccccc3C(F)(F)F)nc21` gave NIH3T3 tox inconclusive and HEK293 tox 32µM.
Screening O=C(NCc1ccccc1)C1CCCN(C2CCN(C(=O)c3ccoc3)CC2)C1 (stereo not given) returned GPT2 inhibitor inactive, NIH3T3 tox inactive, hNpr1 antagonist inactive, HEK293 tox inactive and FLuc inh inactive.
`CNC(=O)c1cn2cc(-c3cccc(C(F)(F)F)c3)sc2n1` gave GPT2 inhibitor inactive, NIH3T3 tox inconclusive and HEK293 tox 28µM.
For COc1cccc(CN2CCOC3(CCN(Cc4ccc5[nH]ccc5c4)CC3)C2=O)c1 the results were GPT2 inhibitor inactive, NIH3T3 tox inconclusive, hNpr1 antagonist inactive, HEK293 tox inconclusive and FLuc inh inactive.
Screening O=C(CCCCCCC(=O)Nc1ccc(C2OC(CSc3nc(-c4ccccc4)c(-c4ccccc4)o3)CC(c3ccc(CO)cc3)O2)cc1)NO (stereo not given) returned GPT2 inhibitor inactive.
Screening CCn1c2ccccc2c2cc(C(=O)N3C[C@@H](Oc4ccccc4)C[C@@H]3C(=O)NC)ccc21 returned GPT2 inhibitor inactive, NIH3T3 tox inconclusive, hNpr1 antagonist inactive, HEK293 tox 35µM and FLuc inh inconclusive.
Screening O=C(NCCN1CCOCC1)c1ccc(-c2ccc(N3CCCCCC3)nc2)cc1 returned GPT2 inhibitor inactive, NIH3T3 tox 35µM, hNpr1 antagonist inactive, HEK293 tox 35µM and FLuc inh inconclusive.
`COc1ccc(C(=O)N2CCN3CCS(=O)(=O)N(C4CC4)C(=O)C3C2)c(OC)n1` (stereo not given) gave GPT2 inhibitor inactive, NIH3T3 tox inactive and HEK293 tox inactive.
For c1ccc(NCC2CN(Cc3ccccn3)CC23CN(c2ccccc2)C3)cc1 (stereo not given) the results were GPT2 inhibitor inactive, NIH3T3 tox inconclusive, hNpr1 antagonist inactive, HEK293 tox 79µM and FLuc inh inactive.
`CC(C)C[C@@H]1N[C@H](C(=O)NCc2cccnc2)Cc2c[nH]c3cccc1c23` gave GPT2 inhibitor inactive, NIH3T3 tox inconclusive, hNpr1 antagonist inactive, HEK293 tox 25.1µM and FLuc inh inactive.
For CC(=O)Nc1ccc2c(c1)CCC(=O)N2CC(C)C the results were GPT2 inhibitor inactive, NIH3T3 tox inactive, hNpr1 antagonist inactive, HEK293 tox inactive and FLuc inh inactive.
`COc1ccc(-c2cc(NCCO)nc3[nH]ccc23)cc1C(F)(F)F` gave GPT2 inhibitor inactive, NIH3T3 tox 39.8µM, hNpr1 antagonist inactive, HEK293 tox 39.8µM and FLuc inh inactive.
`Cc1ccc(Nc2ccnc(N3CCC(C(=O)N4CCCCC4)CC3)n2)cc1` gave GPT2 inhibitor inactive, NIH3T3 tox inconclusive and HEK293 tox inconclusive.
For O=c1cc(-c2cnccn2)oc2c(-c3cn[nH]c3)nccc12 the results were GPT2 inhibitor inactive, NIH3T3 tox inconclusive, hNpr1 antagonist inactive, HEK293 tox inactive and FLuc inh inactive.
For CCCC(=O)N1CCC2(CC1)NCCc1c2[nH]c2ccccc12 the results were GPT2 inhibitor inactive, NIH3T3 tox inactive, hNpr1 antagonist inactive, HEK293 tox inactive and FLuc inh inactive.
`CN(C)CC(=O)N1Cc2ccccc2CC2(CCCN(CCc3ccccc3)C2)C1` (stereo not given) gave GPT2 inhibitor inactive, NIH3T3 tox inconclusive and HEK293 tox inconclusive.
CC1=C[C@@H](CN)[C@H](C(C)C)C[C@H]1Cc1nc2ccc(F)cc2[nH]1 was read as GPT2 inhibitor inactive, NIH3T3 tox 100µM, hNpr1 antagonist inactive, HEK293 tox 79µM and FLuc inh inactive.
O=C(Cc1ccc(F)cc1)Nc1cccc(-c2nnc3n2CCCC3)c1 was read as GPT2 inhibitor inactive, NIH3T3 tox inactive, hNpr1 antagonist inactive, HEK293 tox inconclusive and FLuc inh inactive.
Screening COc1cccc(CNC(=O)C2CCc3nnc(C4CC4)n32)c1 (stereo not given) returned GPT2 inhibitor inactive, NIH3T3 tox inactive and HEK293 tox inactive.
`O=C(N[C@H]1CO[C@H]2[C@@H]1OC[C@@H]2n1cc(CC2CCCCC2)nn1)C1CC1` gave GPT2 inhibitor inactive, NIH3T3 tox 32µM, hNpr1 antagonist inactive, HEK293 tox inactive and FLuc inh inactive.
`COCCC(=O)NCCC1CCN(C(=O)Nc2ccc(C)cc2)CC1` gave GPT2 inhibitor inactive, NIH3T3 tox inactive, hNpr1 antagonist inactive, HEK293 tox inactive and FLuc inh inconclusive.
`CCc1ccc(NC(=O)Cn2ccn3nc4c(c3c2=O)CC(C)CC4)cc1` (stereo not given) gave GPT2 inhibitor inactive, NIH3T3 tox inconclusive, hNpr1 antagonist inactive, HEK293 tox 45µM and FLuc inh inactive.
`Cn1nccc1C(=O)N1CCC(Oc2ccccc2)C1` (stereo not given) gave GPT2 inhibitor inactive, NIH3T3 tox inactive, hNpr1 antagonist inactive, HEK293 tox inactive and FLuc inh inactive.
`COc1cccc(NC(=O)c2cnc3c(c2)N(C(=O)Cc2ccccc2OC)CCC3)c1` gave GPT2 inhibitor inactive, NIH3T3 tox inactive, hNpr1 antagonist inactive, HEK293 tox 100µM and FLuc inh inconclusive.
Screening O=C(Nc1ccccc1)N[C@H]1CO[C@H]2[C@@H]1OC[C@@H]2Nc1nccc(C2CCCC2)n1 returned GPT2 inhibitor inactive, NIH3T3 tox inconclusive, hNpr1 antagonist inactive, HEK293 tox inactive and FLuc inh inactive.
O[C@@H]1C[C@@H](c2nc(-c3ccc4c(c3)OCO4)no2)N(Cc2ccccc2)C1 was read as GPT2 inhibitor inactive, NIH3T3 tox inconclusive, hNpr1 antagonist inactive, HEK293 tox inconclusive and FLuc inh 50.1µM.
`CC(C)(C)c1cc(C[C@H]2CNCC[C@H]2CC(=O)Nc2nccs2)no1` gave GPT2 inhibitor inactive, NIH3T3 tox inconclusive, hNpr1 antagonist inactive, HEK293 tox 100µM and FLuc inh inactive.
CN1C(=O)C2(CCN(Cc3cccc4ccccc34)C2)c2ccccc21 (stereo not given) was read as GPT2 inhibitor inactive, NIH3T3 tox inconclusive, hNpr1 antagonist inactive, HEK293 tox 28.2µM and FLuc inh inactive.
`COc1cc(Cl)c(C)cc1NC(=O)CN1C(=O)NC(c2ccc(Cl)cc2)C2=C1COC2=O` (stereo not given) gave GPT2 inhibitor inactive, NIH3T3 tox 18µM, hNpr1 antagonist inactive, HEK293 tox 16µM and FLuc inh inactive.
